Screening data (PubChem)
TRb SRC2 PPI = disrupts binding of human TR beta to SRC2; P10828; Potency, µM (series often up to 106 µM), for the others: top-dose activity change, negative = inhibition, hits mostly inhibitors; actives 0.065% (n = 280,000); TRbeta-SRC2 peptide binding, fluorescence polarization; receptor liganded with 1 µM T3;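 also: plate controls were bound peptide for no effect and peptide without receptor for full effect; nearly all actives have a fitted effect of over 50% in size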
Target sequence (P10828 whole entry, looked up): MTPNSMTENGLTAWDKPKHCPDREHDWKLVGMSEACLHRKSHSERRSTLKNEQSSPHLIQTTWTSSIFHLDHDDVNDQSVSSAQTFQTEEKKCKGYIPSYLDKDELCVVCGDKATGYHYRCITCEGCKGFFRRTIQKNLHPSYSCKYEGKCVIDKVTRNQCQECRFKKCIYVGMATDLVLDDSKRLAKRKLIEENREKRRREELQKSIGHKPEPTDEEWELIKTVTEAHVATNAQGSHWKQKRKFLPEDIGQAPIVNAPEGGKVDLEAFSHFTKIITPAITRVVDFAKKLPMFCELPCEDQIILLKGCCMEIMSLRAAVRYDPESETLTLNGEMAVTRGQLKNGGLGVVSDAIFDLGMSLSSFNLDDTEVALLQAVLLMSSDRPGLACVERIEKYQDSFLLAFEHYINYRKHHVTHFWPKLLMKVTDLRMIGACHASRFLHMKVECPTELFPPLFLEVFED
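TRb LBD 0.6 uM + Texas Red SRC2 peptide 20 nM, 1 uM T3, Tris buffer w/ 5% DMSO; compound pinned, 5 h RT; FP read ex 555/em 632; normalized to unbound and bound controls.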
Tau fluor cs = counter-screen for tau fibril formation inhibitors | Potency, µM (highest dose often 57.7 µM), for the others: top-dose activity change, negative = decrease | actives 0.93% (n = 280,000) | tau K18 P301L Alexa594 fluorescence, heparin fibrillization; also: nearly all actives have a fitted effect of over 55% in size
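Human K18 P301L tau (15 uM unlabeled plus 0.24 uM Alexa 594-labeled, final) in 100 mM sodium acetate pH 7 was mixed with compound and 20 uM heparin and incubated 6 hr at 37 C.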
Tau fibril ThT = tau fibrillization inhibition (ThT binding); P10636; recombinant tau K18 P301L (four-repeat tau fragment), heparin-induced fibrillization, ThT fluorescence; Potency, µM (doses to about 57.4 µM), inactives show top-dose activity, negative = inhibition, usual class: inhibitors; actives 2.1% (n = 270,000); also: nearly all actives have a fitted effect of over 55% in size
Target sequence (P10636 561-689 P618L limits assumed): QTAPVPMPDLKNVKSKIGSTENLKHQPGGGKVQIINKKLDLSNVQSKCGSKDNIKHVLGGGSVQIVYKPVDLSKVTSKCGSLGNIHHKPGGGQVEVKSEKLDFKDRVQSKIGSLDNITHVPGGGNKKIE
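Heparin-induced (20 uM) aggregation of recombinant human K18 P301L tau, 15 uM unlabeled with 0.24 uM labeled, pH 7 acetate buffer, 6 hr at 37 C with compound. Fibrils quantified by 30 uM ThT fluorescence after 1 hr ambient incubation.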
Tau FP inhib = blocks human tau fibril formation measured by polarization. K18 P301L tau heparin fibrillization, Alexa594 FP, 6 h. actives 0.39% (n = 280,000). P10636. Potency, µM (series often up to 57.7 µM), inactives show top-dose activity, negative = inhibition, usual class: inhibitors; also: nearly all actives have a fitted effect of over 55% in size
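Recombinant K18 P301L […], labeled with Alexa 594 at 0.24 uM over 15 uM unlabeled; heparin inducer 20 uM final; 37 C, 6 hr; FP endpoint.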
TR SRC2 fluor cs = counter-screen for TRb-SRC2 inhibitors: fluorescence interference. Potency, µM (highest dose often 106 µM), for inactives: at the highest dose fluorescence change, negative = quenching. TRb/SRC2 Texas Red total fluorescence interference. actives 0.29% (n = 280,000); active = well fitted curve in either direction with a large enough effect; inconclusive = small, poorly fitted or top-dose-only effect
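Human TRb ligand-binding domain at 0.6 uM with 20 nM Texas Red SRC2 peptide in Tris buffer containing 1 uM T3 and 5% DMSO, incubated with compound 5 h at ambient temperature. Total fluorescence (555/632 nm) calculated as parallel + 2 × perpendicular.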
The depositor's hits bear a star; ? = inconclusive; . = no result given; [ ] = another dose, or the depositor's remark. Compounds with a hit are over-represented: about 3.1% of the library has one in this group of screens. Unless noted, calls follow the shape of the dose curve; as a rule, active = well fitted curve in the direction sought with a large enough effect; inconclusive = small, poorly fitted or top-dose-only effect, or another doubt; inactive = no such curve, though single readings can be large; an effect the other way counts as inactive or inconclusive. Unless noted, % is scaled to controls: 0 for no effect and ±100 for the full control effect; potency is read from the fitted curve at half-maximal effect.

SMILES	TRb SRC2 PPI	Tau fluor cs	Tau fibril ThT	Tau FP inhib	TR SRC2 fluor cs
CC1=NOC(=O)/C1=C/c1ccc(-c2ccc(Cl)cc2)o1	1.7%	?	17.8µM*	-8.1%	-8.4%
COc1ccc(C)cc1NC(=O)NCc1cccn1Cc1ccccc1	-4.4%	-15.9%	1.5%	-6.3%	-1.4%
O=C(O)CCNS(=O)(=O)c1ccc2ccccc2c1	-15.3%	-7.3%	-10.4%	-3.0%	3.1%
Cc1nc2ncccn2c1-c1csc(Nc2ccc(N(C)C)cc2)n1	-0.7%	?	12.6µM*	-2.1%	-2.0%
COc1ccc(CCNC(=O)C(=O)NCc2cccs2)cc1OC	1.6%	-14.3%	-10.6%	-2.6%	-0.2%
CC(=O)[C@H]1[C@@H]2C(=O)N(c3cccc(Cl)c3)C(=O)[C@@H]2[C@H]2c3ccccc3C=CN21	-4.3%	-22.7%	?	-17.7%	-0.1%
O=C(N/N=C1\C/C(=N\NC(=O)c2ccncc2)c2ccccc21)c1ccncc1	11.7%	?	10µM*	?	-3.7%
CCOC(=O)c1ccccc1NC(=O)CSc1nnnn1C1CCCCC1	-1.0%	?	14.1µM*	?	1.0%
CCC(=O)N1CCc2cc(Br)cc(S(=O)(=O)CCC(=O)Nc3cccc(CC)c3)c21	-1.0%	-20.1%	-14.9%	?	0.2%
CCOC(=O)n1cc(-c2cnc(CNC(=O)C(C)(c3ccccc3)c3ccccc3)o2)c2ccccc21	5.0%	-21.9%	-16.5%	-2.4%	-1.4%
CCC(=O)N1CCN(c2ccc(NC(=O)c3ccc([N+](=O)[O-])o3)cc2Cl)CC1	0.9%	?	11.2µM*	3.4%	1.8%
N#C/C(=N\Nc1ccc(S(=O)(=O)N2CCCCC2)cc1)C(N)=S	4.1%[53 µM]	-13.2%	12.6µM*	-5.1%	-4.3%[53 µM]
Cc1ccc2c(c1)c(N=Nc1cccc(C(=O)O)c1)c(O)n2C	0.2%	-6.6%	14.1µM*	2.2%	-14.0%
O=C(CCS(=O)(=O)c1cccc2nsnc12)Nc1ccc(F)cc1	-9.1%	-14.0%	?	-6.6%	-1.1%
Oc1ccc2ccccc2c1N=Nc1ccccc1	100µM*	.	.	.	112µM*[fluorescent]
COc1cccc(C(=O)/C=C/Nc2ccc(S(=O)(=O)Nc3onc(C)c3C)cc2)c1	6.8%	-12.9%	?	4.0%	-10.1%
CC(/C=C/C=C/c1ccccc1)=N\NC(=O)c1cccnc1	-4.1%	-5.9%	?	-0.7%	-3.3%
Cc1ccc(NC(=O)CCC(=O)N/N=C/c2ccc([N+](=O)[O-])o2)cc1C	1.6%	-11.6%	.	-3.8%	-2.3%
CC1=NN(c2ccccc2)C(=O)/C1=C\c1cc(C)n(C)c1C	-9.3%	-13.4%	3.55µM*	?	-1.4%
O=C1CCC2c3ccc4ccccc4c3CCN12 (configuration not stated)	-2.8%	-21.8%	?	12.1%	1.8%
O=C(CSc1ccc(-c2cccnc2)nn1)c1ccc([N+](=O)[O-])cc1	-4.9%	?	14.1µM*	-4.7%	-5.8%
CCOC(=O)/C(C#N)=N/Nc1ccc(S(=O)(=O)N2CCc3ccccc32)cc1	5.1%	?	?	2.1%	-1.0%
CNC(=O)COc1ccc(Nc2nnc(-c3ccc(C)c(S(=O)(=O)NC(C)(C)C)c3)c3ccccc23)cc1	-8.3%	?	?	8.7%	0.199µM*[quencher]
COC(=O)c1sc(=S)sc1C(=O)OC	-1.2%	-19.1%	3.16µM*	?	-4.3%
CC/C(C)=N/Nc1nc(-c2cc3cccc(OC)c3oc2=O)cs1	1.9%	?	17.8µM*	-4.8%	-10.1%
SMILES	TRb SRC2 PPI	Tau fluor cs	Tau fibril ThT	Tau FP inhib	TR SRC2 fluor cs
CN1c2ccsc2C(O)=C(C(=S)Nc2ccc(F)c(Cl)c2)S1(=O)=O	12.0%	?	20µM*	?	-2.6%
C/C(=N\NC1=NCCN1)c1ccc(N)c([N+](=O)[O-])c1	-1.5%	-27.4%	20µM*	-5.9%	-1.7%
C[C@@H]1C(=O)O[C@H]2[C@H](O)[C@@]34[C@H]5CC(C(C)(C)C)[C@]36[C@H](OC(=O)[C@H]6O)O[C@]4(C(=O)O5)[C@@]12O (some centres not stated)	-0.3%	.	.	.	-2.1%
CCCOC(=O)c1ccc(Oc2cn[nH]c2-c2ccc(OCC)cc2O)cc1	5.9%	8.91µM*[quencher]	-8.1%	?	-2.3%
Cc1ccc(-n2nc(CO)c(C(=O)NCCCc3ccccc3)n2)cc1C	-2.2%	-2.0%	3.7%	-1.4%	0.6%
COc1ccc(NC(=O)c2oc3ccccc3c2NC(=O)Cc2ccc(F)cc2)c(OC)c1	-5.1%	-27.9%	-6.0%	-7.5%	0.2%
CCOC(=O)c1ccc(NC(=O)C(C)Sc2nc(O)c(-c3ccccc3)c(=O)[nH]2)cc1 (configuration not stated)	-3.4%	-19.6%	?	-8.3%	-1.8%
O=C(NCc1ccccc1)c1cc[n+](Cc2ccccc2)cc1	4.6%	6.6%	-0.8%	0.5%	-2.0%
NC(=O)CC(NC(=O)Cc1cccc2ccccc12)c1ccc(N2CCc3ccccc3C2)c([N+](=O)[O-])c1 (configuration not stated)	-2.7%	?	11.2µM*	-1.8%	-0.8%
CC(=O)[C@@H]1[C@@H]2C(=O)N(c3ccc(F)c(Cl)c3)C(=O)[C@@H]2C2c3ccccc3C=CN21 (some centres not stated)	0.7%	-17.4%	?	-2.5%	2.0%
Cc1ccc(C2=NN=C(NC(=O)CSc3nc(C)cc(C)n3)SC2)cc1	-7.1%	-18.3%	12.6µM*	?	2.8%
O=C(NC1=NCCS1)c1cc(-c2ccc(-c3ccccc3)cc2)nc2ccccc12	8.4%	-23.2%	-4.9%	28.2µM*	3.1%
CC1(C)c2ccccc2N2CCC(=O)NC21/C=C/c1ccco1 (configuration not stated)	?	-10.7%	?	-3.6%	44.7µM*[fluorescent]
O=C(Nc1cccc(S(=O)(=O)Nc2ccc(Cl)cc2)c1)c1cc2c(s1)CCCC2	7.9%	?	5.8%	14.1µM*	1.5%
Cc1ccc(N/N=C2\CC(=O)c3ccccc32)cc1Cl	2.6%	?	7.08µM*	?	0.6%
CCCCC1=CC2=CC(=O)C(C)(OC(=O)c3ccco3)C(=O)C2=CO1 (configuration not stated)	-0.7%	-6.4%	-8.3%	?	-0.9%
Nc1ccc(S(N)(=O)=O)cc1N	3.5%	?	12.6µM*	-17.1%	-1.3%
COc1ccc(S(=O)(=O)Nc2ccccc2-c2nnn(CC(=O)Nc3ccccc3OC)n2)cc1	-1.1%	?	15.8%	?	0.9%
O=C(c1ccccc1F)N1CCN(c2ccc([N+](=O)[O-])c(NCc3cccnc3)c2)CC1	-0.8%	-14.7%	15.8µM*	4.7%	-0.9%
CCN(CC)CCNC(=O)c1ccc(Cn2c(=O)c3cccn3c3cccnc32)cc1	1.9%	-8.8%	-1.9%	-2.8%	0.4%
O=C(O)c1c(Cl)c(Cl)c(Cl)c(Cl)c1-c1c2cc(I)c(=O)c(I)c-2oc2c(I)c(O)c(I)cc12	5.01µM*	1.58µM*[fluorescent]	3.16µM*	-130.4%	2.82µM*[fluorescent]
CC(C)CC(CSc1ccc(Br)cc1)N1CCN(C)CCC1=O (configuration not stated)	8.1%	.	.	.	-2.8%
CCOc1ccc(C(=O)OCc2cc(=O)n3nc(C4CC4)sc3n2)cc1	-2.7%	-0.1%	-5.8%	4.9%	-9.9%
